Laboratory results from PubChem BioAssay (NCATS).
Records with an inconclusive call do not appear. Entries that show only a call come without a potency. The source made the active and inactive calls. Calls come from the whole dose curve; as a rule, active = well fitted curve in the direction sought with a large enough effect; inconclusive = small, poorly fitted or top-dose-only effect, or another doubt; inactive = no such curve, though single readings can be large; an effect the other way counts as inactive or inconclusive. Where a SMILES comes first, the peptide text is derived from it.

Legend:
[1] = P-glycoprotein substrates identified in KB-3-1 adenocarcinoma cell line, qHTS therapeutic library screen (AID 1346986); note: nearly all actives have a fitted effect of over 60% in size
Outline: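 KB-3-1 parental and colchicine-selected P-gp-overexpressing KB-8-5-11 cells (colchicine omitted during assay), 500 cells/well, dosed in dose-response for 72 h at 37 °C; CellTiter-Glo luminescence. Cytotoxic: curve class -1.1 to -2.4, max response >50%, AC50 < 10 uM.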

[2] = P-glycoprotein substrates identified in KB-8-5-11 adenocarcinoma cell line, qHTS therapeutic library screen (AID 1346987); note: nearly all actives have a fitted effect of over 65% in size
Outline: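 Steps: plate 500 KB-8-5-11 cells/well in DMEM + 10% FCS (colchicine removed); pin compounds in dose-response; incubate 72 h, 37 degree C, 5% CO2; add CellTiter-Glo, 5 min; read luminescence.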

SMILES	Potency [1]	Potency [2]	outcome [1]	outcome [2]
CC1CC(O)CC(C)(C)C1(O)CCO (stereo not given)	inactive	inactive		
C[C@@H]1O[C@@H](O[C@H]2[C@H](OC(C#N)c3ccc(O)cc3)O[C@H](CO)[C@@H](O)[C@@H]2O)[C@H](O)[C@H](O)[C@H]1O (stereo not given in full)	inactive	inactive		
CO[C@@]12CC3[C@@H]([C@@H](O)[C@@H](OC(C)=O)C4[C@](C)(COC(C)=O)CCC[C@]34C)[C@@H](C)C1=CC(=O)O2 (stereo not given in full)	inactive	inactive		
CCOc1nc2cccc(C(=O)OCc3oc(=O)oc3C)c2n1Cc1ccc(-c2ccccc2-c2noc(O)n2)cc1	inactive	inactive		
O=c1c2cccnc2n(-c2cccc([N+](=O)[O-])c2)c(=O)n1Cc1ccncc1	inactive	inactive		
CC1(C)CCC2(C(=O)OC3OC(COC4OC(CO)C(O)C(O)C4O)C(O)C(O)C3O)CCC3(C)C(=CCC4C5(C)CCC(O)C(C)(C(=O)O)C5CCC43C)C2C1O (stereo not given)			inactive [at 9.29 µM]	inactive [at 9.29 µM]
CCC(C)/C=C(C)/C=C/C1=CC2=C(Cl)C(=O)C(C)(OC(C)=O)C(=O)C2=CN1C1CCCCN(C(CCC(N)=O)C(=O)O)C1=O (stereo not given)	inactive	inactive		
O=C(/C=C/c1ccc(O)cc1)O[C@H]1[C@@H]2C=CO[C@@H](O[C@@H]3O[C@H](CO)[C@@H](O)[C@H](O)[C@H]3O)[C@@H]2[C@@]2(CO)O[C@@H]12	inactive	inactive		
O=C(O[C@@H]1O[C@H](CO)[C@@H](O)[C@H](O)[C@H]1O)c1c(O)cc(O)cc1/C=C/c1ccccc1	inactive	inactive		
C[C@@H]1O[C@@H](O[C@@H]2[C@@H](O)[C@@H](O)[C@H](O[C@@H]3[C@@H](O)[C@@H](O[C@]4(CO)O[C@H](CO)[C@@H](O)[C@@H]4OC(=O)/C=C/c4ccc(O)cc4)O[C@H](CO)[C@H]3OC(=O)/C=C/c3ccc(O)cc3)O[C@H]2C)[C@H](O)[C@H](O)[C@H]1O			inactive [at 9.29 µM]	inactive [at 9.29 µM]
C[C@@H]1C[C@H](O[C@@H]2O[C@H](CO[C@@H]3OC[C@](O)(CO)[C@H]3O)[C@@H](O)[C@H](O)[C@H]2O)CC(C)(C)[C@H]1/C=C/[C@@H](C)O	inactive	inactive		
CC(C(=O)O)C1CCC2(C)C3C(=O)C=C4C(CCC(=O)C4(C)C)C3(C)CCC12C (stereo not given)	inactive	inactive		
CC1NC(=O)CNC(=O)C(C(C)C)NC(=O)C2CCCN2C(=O)C(C(C)C)NC(=O)C(Cc2c[nH]c3ccccc23)NC1=O (stereo not given) (cyclo(GAWVPV); configuration not given here)	inactive	inactive		
O=C(NC[C@H](O)CN1CCc2ccccc2C1)c1cc(NC2COC2)ncn1	inactive	inactive		
C[C@@H]1CC[C@]2(C(=O)O)CC[C@]3(C)C(=CCC4[C@]5(C)C(CC[C@]43C)C(C)(C)[C@@H](O)[C@H](O)[C@@H]5O)C2[C@]1(C)O (stereo not given in full)	inactive	inactive		
C/C(=C\CCC(C)(O)c1ccc(C)cc1)C(=O)O (stereo not given)	inactive	inactive		
CC(=O)C1CCC2(C)C3=C(CCC12C)C1(C)CCC(=O)C(C)(C)C1CC3 (stereo not given)	inactive	inactive		
C=C1C(O[C@@H]2O[C@H](CO)[C@@H](O)[C@H](O)[C@@H]2O)CC2C(C)(C)C(O)CCC2(C)C1CC/C(C)=C\CO (stereo not given in full)	inactive	inactive		
C=C1C(=O)OC2CC(C)=C(C(C)CCCO[C@@H]3O[C@H](CO)[C@@H](O)[C@H](O)[C@H]3O)C(O)C12 (stereo not given in full)	inactive	inactive		
OC1COC(OCC2OC(OCCc3ccccc3)C(O)C(O)C2O)C(O)C1O (stereo not given)	inactive	inactive		
